This is part of a sample that, as a whole, favours compounds with a hit. Of some 79,000 tested, about 15% had one in any assay. Calls of active or inactive are those of the source. Rule as the data show it: active = growth inhibition above about 70%; inactive = the rest.
Test: NCI Yeast Anticancer Drug Screen. Data for the wt2 strain (AID 169);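 also: 0% = growth of vehicle-treated yeast cultures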
Conditions: S. cerevisiae wt2 strain growth inhibition; at 1.2 µM; active compounds read high
Procedure, shortened: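 This strain belongs to a panel of yeast strains with defined genetic alterations in DNA damage repair or cell cycle control. Compounds are applied, and growth inhibition is measured against vehicle-treated cultures.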

Row | SMILES | growth inhibition
1 | CCN(CC)CC[n+]1ccc2c(C)c3[nH]c4ccc(O)cc4c3c(C)c2c1 | 0% (inactive)
2 | O=[n+]1c2ccc(Cl)cc2n([O-])c2ccc(Cl)cc21 | -5% (inactive)
3 | CCOP(=O)(OCC)C(Cc1ccccc1)N=C(c1ccccc1)c1ccccc1 (centres undefined) | 6% (inactive)
4 | CC[C@@]1(O)C(=O)OCc2c1cc1n(c2=O)Cc2cc3c(N)cccc3nc2-1 | -16% (inactive)
5 | COC1C=COC2(C)Oc3c(C)c(O)c4c(c3C2=O)/C(=N/C2CCC(O)OC2C)C=C(NC(=O)/C(C)=C\C(=O)C2CC2C(O)C(C)C(O)C(C)C(OC(C)=O)C1C)C4=O (centres undefined) | -1% (inactive)
6 | COc1cc2c(c(OC)c1OC)-c1c(cc3c(c1OC)OCO3)CC(C)C(C)(O)C2OC(=O)c1ccccc1 (centres undefined) | -26% (inactive)
7 | O=c1ssc2ncccc12 | -6% (inactive)
8 | O=C1C2C(C(=O)N1c1ccc(OCc3ccccc3)cc1)C1c3ccccc3C2C2CCCCN21 (centres undefined) | -3% (inactive)
9 | COc1ccc(-c2cn(-c3ccc(I)cc3)c3ncnc(N)c23)cc1 | -4% (inactive)
10 | CCOC(=O)C(NC(=O)c1ccccc1)(N1CCN(c2cc3c(cc2F)c(=O)c(C(=O)O)cn3C2CC2)CC1)C(F)(F)F (centres undefined) | -1% (inactive)
11 | C/C(=N\O)C1CC2C=C(C#N)C1N(Cc1ccccc1)C2 (centres undefined) | -1% (inactive)
12 | CC/C(=C(\c1ccccc1)c1ccc(OCCN(C)C)cc1)c1ccccc1 | -9% (inactive)
13 | COc1ccccc1N=NC(C(=O)c1ccccc1)C(=O)c1ccccc1 | -10% (inactive)
14 | CC(O)C(O)C(O)C(/C=N\Nc1ccccc1)=N/Nc1ccccc1 (centres undefined) | 2% (inactive)
